Assay outcomes from PubChem.
Only some compounds are listed: those with a hit (about 7.3% of all), similar ones and a draw of the others.
FLuc modulator: qHTS profiling assay for firefly luciferase inhibitor/activator using purifed enzyme and Km concentrations of substrates (counterscreen for miR-21 project) | Potency, µM (doses to about 57.5 µM), for the others: at the highest dose activity change, negative = inhibition, hits mostly inhibitors | hit rate 6.9% among 360,000 | purified FLuc, Km substrates, luminescence inhibition;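 further: plate controls were vehicle for no effect and reference inhibitor for full effect; nearly all actives have a fitted effect of over 55% in size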
Target sequence (P08659 whole entry, looked up): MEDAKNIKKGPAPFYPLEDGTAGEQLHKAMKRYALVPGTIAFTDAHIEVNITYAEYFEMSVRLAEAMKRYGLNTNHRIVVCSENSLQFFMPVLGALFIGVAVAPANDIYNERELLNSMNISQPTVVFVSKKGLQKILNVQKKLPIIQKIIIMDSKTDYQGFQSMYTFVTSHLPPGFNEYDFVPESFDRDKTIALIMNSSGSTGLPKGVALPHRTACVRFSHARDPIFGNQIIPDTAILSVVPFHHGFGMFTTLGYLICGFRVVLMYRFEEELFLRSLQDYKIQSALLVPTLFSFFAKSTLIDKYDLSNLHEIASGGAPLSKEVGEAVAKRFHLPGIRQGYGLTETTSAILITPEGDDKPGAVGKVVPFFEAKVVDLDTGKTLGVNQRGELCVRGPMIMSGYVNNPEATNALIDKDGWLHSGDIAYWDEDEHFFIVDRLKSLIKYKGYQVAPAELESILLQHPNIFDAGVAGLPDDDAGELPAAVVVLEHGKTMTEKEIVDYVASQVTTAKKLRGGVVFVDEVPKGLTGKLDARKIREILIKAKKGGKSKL
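Biochemical qHTS of compounds, final roughly 60 µM downward over six points, against 10 nM purified firefly luciferase using Km concentrations of substrates (10 uM D-luciferin, 10 uM ATP) in Tris acetate pH 7.5 buffer; luminescence output.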
ELG1 genotox: qHTS screen for small molecules that induce genotoxicity in human embryonic kidney (HEK293T) cells expressing luciferase-tagged ELG1; HEK293T ELG1-luciferase reporter, luminescence, 16 h; Potency, µM (top dose mostly 46 µM), for the others: at the highest dose activity change, positive = activation, hits mostly activators; hit rate 1.3% among 330,000; AID 504466, 2011; further: % of control where 0% means no effect; nearly all actives have a fitted effect of over 60% in size
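Reporter readout depends on ELG1 protein level, which increases with genetic stress. After 16 hr compound exposure at 37 °C, luciferase activity was quantified using ONE-Glo.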
Rab9 prom act: qHTS Assay for Rab9 Promoter Activators; Huh7 Rab9 promoter-luciferase reporter, luminescence, 24 h; hit rate 2.8% among 320,000; AID 485297, 2010; Potency, µM (top dose mostly 9.22 µM), without a hit: top-dose activation, negative = inhibition, actives largely listed as activators; further: % of control where 0% means no effect; nearly all actives have a fitted effect of over 60% in size
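Luminescence from Amplite-detected luciferase (10 minutes, ambient) reports Rab9 promoter activation. Before that, stable Rab9-luciferase Huh7 cells (1500/well, reduced-serum OP-MEM I plus 10% FBS) were exposed to compound for 24 hours at 37C.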
NPC1 promoter act: qHTS Assay for NPC1 Promoter Activators; hit rate 2.4% among 320,000; Potency, µM (doses to about 9.22 µM), for the others: top-dose activation, usual class: activators; Huh7 NPC1 promoter luciferase reporter, 24 h; further: % of control where 0% means no effect; nearly all actives have a fitted effect of over 60% in size
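Cells: Huh7 expressing luciferase under the NPC1 promoter, 1500/well. Seeded 2 h, compound added, incubated 24 h at 37 °C. Luciferase reagent, 10 min ambient, then luminescence.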
SMN2 splice enh: qHTS Assay for Enhancers of SMN2 Splice Variant Expression | HEK293 SMN2-luciferase splicing reporter, luminescence, 30-36 h | Potency, µM (top dose mostly 46.1 µM), without a hit: top-dose activity change, positive = activation, actives largely listed as activators | hit rate 2.8% among 210,000 | AID 1458, 2008; further: % of control where 0% means no effect; nearly all actives have a fitted effect of over 55% in size
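HEK293 cells carry an SMN2 minigene-luciferase reporter in which exon 7 inclusion puts luciferase in frame. Cells were seeded at 2000 cells/well, attached for 10-12 hours, then exposed to compounds for 30-36 hours at 37C before ONE-Glo luminescence.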
KinaseGlo FLuc: Counterscreen for Luciferase (Kinase-Glo TM) Inhibition; Luciferin 4-monooxygenase (Photuris pensylvanica), Q27757; Kinase-Glo luciferase, ATP luminescence, 8 min; Potency, µM (top dose mostly 38.3 µM), for inactives: at the top dose activity change, negative = inhibition, most hits filed as inhibitors; hit rate 0.28% among 200,000; further: on the % scale 0 is the no-effect control and ±100 the full control effect; nearly all actives have a fitted effect of over 60% in size
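Substrate mix (final 50 mM imidazole pH 7.2, 50 mM KCl, 7 mM MgCl2, 10 uM ATP, 0.01% Tween 20, 0.05% BSA) plus pin-tool compound, then Kinase-Glo detection mix; 8 min ambient, luminescence read.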
* marks the source's active call; other numbers are inactive results; [ ] = remark or other dose. The call rests on the fitted dose curve; in most records, active means well fitted curve in the direction sought with a large enough effect; inconclusive means small, poorly fitted or top-dose-only effect, or another doubt; inactive means no such curve, though single readings can be large; an effect the other way counts as inactive or inconclusive. Potency means the concentration at half of the fitted maximal effect.

`O=C(Nc1ccc(OCC(=O)N2CCOCC2)cc1)c1ccccc1F` gave FLuc modulator 4.8µM*, ELG1 genotox 20%, Rab9 prom act 27% and NPC1 promoter act 22%.
Screening COc1ccc(-c2nn(C)c3sc(C(=O)Nc4cccc(F)c4)cc23)cc1OC returned FLuc modulator -16%.
`CCOC(=O)C1CCCN(c2ncnc3c2cnn3-c2ccc(OC)cc2)C1` (configuration not stated) gave FLuc modulator inconclusive, ELG1 genotox 5.2µM*, Rab9 prom act inconclusive, NPC1 promoter act inconclusive, SMN2 splice enh 11µM* and KinaseGlo FLuc -1%.
NC(=O)c1ccc2nc(NC(=O)c3ccc(N)cc3)sc2c1 was read as FLuc modulator 3µM*, ELG1 genotox 16%, Rab9 prom act inconclusive, NPC1 promoter act inconclusive, SMN2 splice enh inconclusive and KinaseGlo FLuc -4%.
Screening O=C(COC(=O)CC1CC2CCC1C2)NCc1ccc(F)cc1 (configuration not stated) returned ELG1 genotox 1%.
CC(C)C(=O)N1c2nc(-c3ccco3)nn2C2(CCCCC2)[C@@H]2CCCC[C@@H]21 was read as FLuc modulator -7%.
For CCC(Oc1ccccc1)C(=O)Nc1cc(-c2ccccc2OC)nn1-c1ccccc1 (configuration not stated) the results were FLuc modulator 1%.
Screening O=c1oc2ccccc2cc1-c1csc(NN=C2CCCC2)n1 returned FLuc modulator -13%, ELG1 genotox 4%, Rab9 prom act 15%, NPC1 promoter act 8%, SMN2 splice enh -1%[1.84 µM] and KinaseGlo FLuc 2%.
Screening Cc1ccc(C(=O)Nc2ccc3nccnc3c2)cc1 returned FLuc modulator 0.95µM*, ELG1 genotox inconclusive, Rab9 prom act 0.45µM*, NPC1 promoter act 0.89µM*, SMN2 splice enh 3.2µM* and KinaseGlo FLuc -13%.
`COC(=O)c1cc2sc(Cl)cc2n1Cc1nc(-c2ccccc2F)oc1C` gave FLuc modulator -7% and SMN2 splice enh 3%.
For COc1ccccc1N(Cc1ccccc1)S(=O)(=O)c1cccc(C(=O)O)c1 the results were FLuc modulator 0%, ELG1 genotox 1%, Rab9 prom act 0%, NPC1 promoter act 1%, SMN2 splice enh 5µM* and KinaseGlo FLuc -1%.
For O=C(c1cc2ccccc2oc1=O)N1CCN(c2ncccn2)CC1 the results were FLuc modulator 21µM*, ELG1 genotox 18µM*, Rab9 prom act inconclusive, NPC1 promoter act 19%, SMN2 splice enh 2% and KinaseGlo FLuc -3%.
Screening CN(Cc1ccsc1)C(=O)CCc1nnc(CCCc2ccccc2)o1 returned FLuc modulator 13µM*, ELG1 genotox inconclusive, Rab9 prom act 3.2µM*, NPC1 promoter act 19% and KinaseGlo FLuc -3%.
`CC(C)Oc1ccc(CNC(=O)c2ccc(CN3CC(=O)N4CCCCC4C3=O)cc2)cc1` (configuration not stated) gave FLuc modulator -5%.
Screening COc1ccc(/C=C2\SC(=N)N(c3nccs3)C2=O)cc1OC returned FLuc modulator 2.1µM*, ELG1 genotox inconclusive, Rab9 prom act 0%, NPC1 promoter act -3%, SMN2 splice enh -23% and KinaseGlo FLuc 2%.
`Cc1cccc2c1NC(=O)/C2=C\C(=O)c1cccs1` gave FLuc modulator 4.8µM*, ELG1 genotox 8%, Rab9 prom act 0%, NPC1 promoter act 0%, SMN2 splice enh -33% and KinaseGlo FLuc -4%.
